Unmarked numbers belong to inactive results. How the calls were made is not given here.
experiment: S. typhi GFP reporter counter-screen inhibition, late-stage follow-up, counter-screen for PhoP regulon inhibitor project, round 4, purified and synthesized compounds (AID 449734); details: fluorescence, 4 h; series mostly up to 150 µM; inhibition: at the top concentration

SMILES | inhibition [%]
O=C(Nc1ccc(Cl)cc1)N1CCCN(Cc2cccc(Br)c2)C1 | -5.63
O=C(NC1CCCCC1)N1CCCN(Cc2ccccc2F)C1 | 6.2
O=C(Nc1ccc(Cl)cc1)N1CCN(Cc2ccccc2F)C1 | 3.54
CN1CCN(C(=S)NCc2ccc(Cl)cc2)CC1 | 8.07
S=C(NCc1ccc(Cl)cc1)NC1CCOCC1 | -9.07
S=C(NCc1ccc(Cl)cc1)Nc1ccccc1Br | 16.4
S=C(NCc1ccc(Cl)cc1)Nc1ccc(I)cc1 | 11
S=C(NCc1ccc(Cl)cc1)Nc1ccccn1 | 13.4
S=C(NCc1ccccc1)NCc1ccc(Cl)cc1 | -13.1
COc1cccc(CNC(=S)Nc2ccncc2)c1 | -2.42
N#Cc1ccc(CN2CCCN(C(=O)Nc3ccc(Cl)cc3)C2)cc1 | -2.57
S=C(NCc1ccc(Cl)cc1)NN1CCOCC1 | 12.6
Cc1ccccc1NC(=O)N1CCCN(Cc2ccccc2F)C1 | -6.81
S=C(NCc1ccc(Cl)cc1)NC1CCCCC1 | 7.75
S=C(NCc1ccc(Cl)cc1)Nc1ccncn1 | 14.1
FC(F)(F)c1ccc(NC(=S)NCc2ccc(Cl)cc2)cc1 | -2.86
FC(F)(F)c1ccccc1NC(=S)NCc1ccc(Cl)cc1 | -7.95
O=C(Nc1ccc(Cl)cc1)N1CCCN(Cc2cccc(F)c2)C1 | 19.6
S=C(NCc1ccc(Cl)cc1)Nc1cccc(Br)c1 | -14.7
S=C(NCc1ccc(Cl)cc1)Nc1ccccc1I | 12.1
